Data as given in PubChem BioAssay AID778 (Sanford-Burnham Center for Chemical Genomics, 2007).
Among all 96,000 compounds or so, about 20,000 (21%) were called active. Not all results are given here. Values without a mark were called inactive.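 How the source made its calls: active means CYP2C19 inhibition above a set limit at 5 µM in the primary screen (cut at about 50% in these data); inactive means the rest.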

target: Cytochrome P450 2C19 (Homo sapiens) (UniProt P33261); test: blockers of cytochrome P450 2C19 activity – biochemical, luminescence, ADME assay, primary screen (AID 778); conditions: CYP2C19 Supersomes, luciferin-H EGE luminescence, 30 min; at 5 µM; active compounds read high;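 further: plate controls were negative control wells for no effect and 2.5 mM tranylcypromine positive control for full effect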
Sequence (P33261 whole entry, looked up): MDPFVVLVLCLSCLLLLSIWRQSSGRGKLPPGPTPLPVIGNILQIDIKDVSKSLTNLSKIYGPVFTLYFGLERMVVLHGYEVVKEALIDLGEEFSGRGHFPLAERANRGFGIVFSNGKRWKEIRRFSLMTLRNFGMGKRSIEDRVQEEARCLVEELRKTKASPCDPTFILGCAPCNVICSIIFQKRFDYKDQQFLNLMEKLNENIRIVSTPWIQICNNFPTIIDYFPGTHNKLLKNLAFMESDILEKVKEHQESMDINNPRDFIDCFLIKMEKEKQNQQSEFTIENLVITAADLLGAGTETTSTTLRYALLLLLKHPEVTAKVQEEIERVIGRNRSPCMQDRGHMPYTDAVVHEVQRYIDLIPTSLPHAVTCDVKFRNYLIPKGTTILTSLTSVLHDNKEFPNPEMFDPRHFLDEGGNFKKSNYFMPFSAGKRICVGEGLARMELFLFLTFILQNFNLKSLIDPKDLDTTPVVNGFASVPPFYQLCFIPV

Structure (SMILES)	inhibition
N#CC(=C1SC=CS1)c1nc(-c2ccccc2)cs1	65.1% (active)
C=CCOc1cccc(CNn2cn[nH]c2=S)c1	33.9%
CCC1(CC)NC(=O)N(CC(=O)OCC(=O)Nc2ccc(C(F)(F)F)cc2)C1=O	-6.3%
O=C(c1cccc2ccccc12)N1CCN(c2ccccc2F)CC1	35.4%
Cc1cc(=O)oc(C)c1C(=O)Nc1cnc2ccccc2c1	0.8%
N#Cc1ccc(-c2ccc(F)cc2)nc1Sc1ccccc1	3.5%
COc1ccc(N2C(=O)c3cccc4cccc(c34)C2=O)nn1	-8.5%
O=C(Nc1cccnc1)c1noc2c1CCCCC2	64.2% (active)
O=C1CSC(c2cccc(F)c2)N1c1ccccc1F (stereo not given)	32.9%
CCn1c(SCC(=O)Nc2ccc3c(c2)OCCO3)nc2c(c1=O)SC(C)C2 (stereo not given)	61.9% (active)
c1ccc2c(CSCc3nc4ccccc4[nH]3)cccc2c1	89.3% (active)
CC(C)CC(=O)N/C(N)=N/c1nc2ccccc2s1	36.7%
COc1ccc(NC(=O)CN2CCN(S(=O)(=O)c3ccc(F)cc3)CC2)cc1Cl	0.5%
CCCc1nnc(NC(=O)c2cccs2)s1	7.8%
CCN(CC)C(=O)CSc1nnc(CNc2ccc(F)cc2)n1Cc1ccco1	-8.4%
Cc1ccc(C)n1C(Cc1ccccc1)C(=O)O (stereo not given)	8.1%
CN1CCN(c2nc3c(c(=O)[nH]c(=O)n3C)n2Cc2cccc3ccccc23)CC1	1.2%
Cc1ccc(N2C(=O)C3C(c4ccccc4)(C2=O)C3(c2ccccc2)c2ccccc2)cc1 (stereo not given)	8.1%
CCOc1ccccc1C(=O)NCCCn1ccnc1	93.4% (active)
Cc1ccc(NC(=O)c2ccc(CSc3ncnc4nc[nH]c34)cc2)c(C)c1	11.8%
CCn1c(SCC(=O)Nc2cc(C)c(Cl)cc2OC)nnc1-c1ccco1	70.6% (active)
C=CCn1c(-c2ccc3[nH]c(C)c(C)c3c2)n[nH]c1=S	29.1%

Structure (SMILES)	inhibition
C(=C\c1ccccc1)/CSc1nnc(-c2cccnc2)n1Cc1ccco1	72.6% (active)
Cc1ccccc1-c1ccc(Nc2ccc(C(=O)N3CCOCC3)cc2)nn1	34.2%
Cc1ccc(NS(=O)(=O)c2c(C)[nH]c(=O)[nH]c2=O)cc1C	1.6%
CNC(=O)c1nnn(-c2ccccc2)c1C(=O)NC	-4%
O=S(=O)(c1cccc(S(=O)(=O)N2CCC(n3nnc4ccccc43)CC2)c1)N1CCCCC1	94.7% (active)
CCOc1cc2[nH]c(=S)n(CCCN3CCCC3=O)c(=O)c2cc1OCC	6.7%
CC12COC3(C(=O)Nc4ccc(Cl)cn4)CC1CCC32C (stereo not given)	16.5%
CC(C)CCn1c(CN(C)Cc2ccccc2)nc2c1c(=O)n(C)c(=O)n2C	42.8%
COc1ccc(CCn2c(=N)c(C(=O)NCc3ccco3)cc3c(=O)n4cccc(C)c4nc32)cc1	25.7%
CCOCCCN1C(=O)CN(C2CCCCC2)C(=O)C1c1ccc(OCC)c(OC)c1 (stereo not given)	0.6%
O=C(CSc1nnc(-c2ccc(NS(=O)(=O)c3ccccc3)cc2)o1)NCC1CCCO1 (stereo not given)	46.1%
O=C(Nc1cc(N2CCOCC2)ncn1)NC1(C(F)(F)F)Oc2ccc(Cl)cc2O1 (stereo not given)	1%
COc1ccc(OC)c2c(N)c(C#N)c(C(F)(F)C(F)(F)F)nc12	-11.1%
COc1ccc(Nc2ncc(C(=O)N3CCN(c4ccccc4OC)CC3)c3ccccc23)cc1	51.6% (active)
CSCc1cc(N(C)C)nc(SCc2ccc(Cl)cc2Cl)n1	40.2%
COc1ccc(C(=O)N2CCC(C(=O)Nc3cccc(C)c3)CC2)cc1OC	-3.6%
Cc1cc(C(=O)OC(C)C(=O)Nc2cccc(S(=O)(=O)N3CCOCC3)c2)c(C)o1 (stereo not given)	96.4% (active)
Cc1ccc(N2C(=O)c3ccccc3C2(O)c2ncc[nH]2)cc1 (stereo not given)	5.2%
Cc1ccc(C2NC(=S)NC3=C2N2CCC3CC2)cc1 (stereo not given)	-8.9%
COc1ccc(C(=O)NC(=S)Nc2ccccc2N2CCN(S(C)(=O)=O)CC2)cc1OC	75.2% (active)
COc1ccc(CCN=C2SCC(=O)N2C)cc1OC	88.2% (active)
Cc1noc(C)c1C(=O)N(CC(=O)NC1CCCC1)Cc1ccccc1F	-7.6%

Structure (SMILES)	inhibition
CCN(CC)Cc1csc2ccc(Br)cc12	5.2%
COc1ccc(CCNC(=O)CN2CCC(n3nnc4cc(F)ccc43)CC2)cc1OC	22.7%
CCN=C1SC(CC(=O)Nc2ccc(C)cc2)C(=O)N1CC (stereo not given)	38.5%
Cc1cc(C)cc(NC(=O)c2cccc(NC(=O)C3C4CC5OC(=O)C3C5C4)c2)c1 (stereo not given)	3%
Nc1ncc(-c2cc3ccccc3oc2=O)s1	51.3% (active)
COc1ccc(/C(O)=C2\C(=O)C(=O)N(Cc3ccco3)C2c2ccc(OC)cc2OC)cc1 (stereo not given)	3.4%
O=C(Nc1ccc(Cl)c(Cl)c1)N1CC=C(c2ccccc2)CC1	28.4%
CCCC(=O)N1c2ccc(-c3csc(N)n3)cc2CC1C (stereo not given)	4.4%
CN(C)/C=C1/C(=O)Nc2ccccc21	-9.6%
C/C(CC(O)(/C=N/O)c1ccccc1)=N\O (stereo not given)	-13%
O=C1CSC2=NCN(c3ccccc3)CN12	3.1%
COc1ccc(N2C(=O)CCC(C(=O)N(C)C3CCCCC3)C2c2ccc(OC)c(OC)c2)cc1 (stereo not given)	20.3%
O=C1c2ccccc2C(O)N1Cc1ccccc1 (stereo not given)	60.9% (active)
CC(Sc1nc2ccccc2c(=O)n1Cc1ccco1)C(=O)c1ccccc1 (stereo not given)	74.1% (active)
O=C(O)C1CCN(S(=O)(=O)N2CCOCC2)CC1	-3%
O=C(NCCc1ccccc1)c1ccc(NC2=NC3CS(=O)(=O)CC3S2)cc1 (stereo not given)	5%
O=C(O)CN1C(=O)CC(Cc2ccccc2)C1=O (stereo not given)	-1%
CC1=NN(C(=O)Cc2ccc(C)cc2)C(O)(c2cccnc2)C1 (stereo not given)	62.6% (active)
O=C1N=C(N2CCOCC2)S/C1=C\C=C/c1ccccc1	10.8%
O=C(OCC(=O)N1CCCC1)c1ccco1	0.8%
CCOCCCNC(=O)Cc1cc(=O)[nH]c(=O)[nH]1	-18.9%
